PubChem BioAssay
For some of these results: Potency and affinity values are given separately. The source made the active and inactive calls. Unless noted, how the calls were made is not given here.

Experiments:
[1] = antimalarial activity against Dd2 strain (AID 2302;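 active means growth inhibition above 50% at the single 2 µM test dose, taken to imply half-maximal potency below 2 µM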;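 further: 0% = DMSO untreated growth and 100% = chloroquine plus artemisinin killed control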); details: P. falciparum Dd2 in RBCs, LDH growth readout, 72 h; at 2 µM; hits give high values
[2] = human hepatoma cell viability loss – ATP luminescence, cytotoxicity control for P. falciparum antimalarial project, primary screen (AID 2303;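 active means inhibition above 50%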;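 further: 0% = DMSO wells and 100% = digitonin-killed cells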); details: HepG2 viability, 24-48 h, at 10 µM, hits give high values
[3] = target: L-lactate dehydrogenase (Plasmodium falciparum (isolate CDC / Honduras)) (UniProt Q27743); test: PfLDH activity inhibition – cell lysate, 3D7 strain, counter-screen for P. falciparum growth inhibition project (AID 2304);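 further: 0% = vehicle and 100% = reference inhibitor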; details: P. falciparum 3D7 crude extract, LDH APAD/NBT absorbance; at 2 µM; hits give high values
L-lactate dehydrogenase (Plasmodium falciparum (isolate CDC / Honduras)), sequence (Q27743 whole entry, looked up): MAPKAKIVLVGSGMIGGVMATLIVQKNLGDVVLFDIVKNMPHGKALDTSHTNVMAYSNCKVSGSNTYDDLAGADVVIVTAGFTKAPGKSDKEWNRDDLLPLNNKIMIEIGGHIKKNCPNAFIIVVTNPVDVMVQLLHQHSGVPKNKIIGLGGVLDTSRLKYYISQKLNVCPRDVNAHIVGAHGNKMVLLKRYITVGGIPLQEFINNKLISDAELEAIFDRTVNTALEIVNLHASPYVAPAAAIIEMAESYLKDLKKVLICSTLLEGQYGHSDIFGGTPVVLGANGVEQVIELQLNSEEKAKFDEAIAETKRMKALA

[4] = inhibition of 3D7 malaria parasite growth – strain 3D7 (AID 2306);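 further: 0% = DMSO wells and 100% = chloroquine plus artemisinin control wells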; details: P. falciparum 3D7 erythrocytic growth, LDH absorbance, 72 h; at 2 µM; hits give high values
[5] = target: Calcium-dependent protein kinase 1 (Plasmodium falciparum (isolate 3D7)) (UniProt P62344); test: PfCDPK1 kinase inhibitors, biochemical, TCAMS library (AID 1159585; cut-off not given, nearly all actives have IC50 up to about 0.98 µM;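 further: inhibitors leave more ATP so luminescence rises with inhibition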); details: recombinant PfCDPK1, Kinase-Glo ATP depletion luminescence
Calcium-dependent protein kinase 1 (Plasmodium falciparum (isolate 3D7)), sequence (P62344 whole entry, looked up): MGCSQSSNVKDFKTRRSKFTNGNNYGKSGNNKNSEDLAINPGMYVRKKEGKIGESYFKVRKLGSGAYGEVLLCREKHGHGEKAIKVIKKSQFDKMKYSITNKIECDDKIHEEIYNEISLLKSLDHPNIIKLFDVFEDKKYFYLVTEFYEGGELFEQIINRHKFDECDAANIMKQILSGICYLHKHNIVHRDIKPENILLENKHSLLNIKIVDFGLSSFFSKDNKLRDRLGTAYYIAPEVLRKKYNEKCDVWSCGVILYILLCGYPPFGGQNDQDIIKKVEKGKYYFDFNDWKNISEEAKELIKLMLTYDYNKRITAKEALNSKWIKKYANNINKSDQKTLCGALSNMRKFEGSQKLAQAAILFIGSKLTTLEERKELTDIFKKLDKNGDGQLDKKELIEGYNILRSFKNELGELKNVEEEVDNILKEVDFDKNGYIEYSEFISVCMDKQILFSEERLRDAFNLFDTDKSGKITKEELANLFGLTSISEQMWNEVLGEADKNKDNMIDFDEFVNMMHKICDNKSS

[6] = target: Plasmodium falciparum protein kinase 6 (PK6, PF3D7_1337100) (UniProt Q8IDW1); test: PfPK6 kinase inhibitors, biochemical, TCAMS library (AID 1159586); details: recombinant PfPK6, Kinase-Glo ATP depletion luminescence
Plasmodium falciparum protein kinase 6 (PK6, PF3D7_1337100), sequence (Q8IDW1 1-305): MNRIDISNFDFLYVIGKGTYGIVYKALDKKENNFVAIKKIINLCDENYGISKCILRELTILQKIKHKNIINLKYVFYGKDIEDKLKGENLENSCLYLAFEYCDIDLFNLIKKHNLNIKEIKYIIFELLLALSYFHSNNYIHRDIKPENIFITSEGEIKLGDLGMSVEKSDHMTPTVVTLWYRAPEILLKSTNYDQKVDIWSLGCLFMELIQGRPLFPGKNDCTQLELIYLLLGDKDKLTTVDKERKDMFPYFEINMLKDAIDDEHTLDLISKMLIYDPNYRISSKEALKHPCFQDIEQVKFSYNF

[7] = target: Protein kinase 7 (PK7), Plasmodium falciparum 3D7 (PF3D7_0213400) (UniProt Q7YTF7); test: inhibition of Plasmodium PK7 catalytic activity – biochemical, TCAMS antimalarial set, Kinase-Glo luminescence (AID 1159587); details: recombinant PfPK7, Kinase-Glo ATP depletion luminescence
Protein kinase 7 (PK7), Plasmodium falciparum 3D7 (PF3D7_0213400), sequence (Q7YTF7 1-343): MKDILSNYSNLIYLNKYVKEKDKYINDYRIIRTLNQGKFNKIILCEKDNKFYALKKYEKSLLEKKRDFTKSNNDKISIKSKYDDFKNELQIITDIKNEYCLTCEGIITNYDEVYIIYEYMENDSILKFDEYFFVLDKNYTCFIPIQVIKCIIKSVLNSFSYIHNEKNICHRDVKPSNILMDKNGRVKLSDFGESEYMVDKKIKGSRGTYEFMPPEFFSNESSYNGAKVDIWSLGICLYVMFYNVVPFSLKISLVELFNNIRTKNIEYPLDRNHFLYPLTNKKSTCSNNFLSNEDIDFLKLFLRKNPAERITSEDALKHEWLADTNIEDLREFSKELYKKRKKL

[8] = target: Calcium-dependent protein kinase 4 (Plasmodium falciparum (isolate 3D7)) (UniProt Q8IBS5); test: PfCDPK4 kinase inhibitors, biochemical, TCAMS library (AID 1159588; cut-off not given, nearly all actives have IC50 up to about 0.91 µM); details: recombinant PfCDPK4, Kinase-Glo ATP depletion luminescence
Calcium-dependent protein kinase 4 (Plasmodium falciparum (isolate 3D7)), sequence (Q8IBS5 whole entry, looked up): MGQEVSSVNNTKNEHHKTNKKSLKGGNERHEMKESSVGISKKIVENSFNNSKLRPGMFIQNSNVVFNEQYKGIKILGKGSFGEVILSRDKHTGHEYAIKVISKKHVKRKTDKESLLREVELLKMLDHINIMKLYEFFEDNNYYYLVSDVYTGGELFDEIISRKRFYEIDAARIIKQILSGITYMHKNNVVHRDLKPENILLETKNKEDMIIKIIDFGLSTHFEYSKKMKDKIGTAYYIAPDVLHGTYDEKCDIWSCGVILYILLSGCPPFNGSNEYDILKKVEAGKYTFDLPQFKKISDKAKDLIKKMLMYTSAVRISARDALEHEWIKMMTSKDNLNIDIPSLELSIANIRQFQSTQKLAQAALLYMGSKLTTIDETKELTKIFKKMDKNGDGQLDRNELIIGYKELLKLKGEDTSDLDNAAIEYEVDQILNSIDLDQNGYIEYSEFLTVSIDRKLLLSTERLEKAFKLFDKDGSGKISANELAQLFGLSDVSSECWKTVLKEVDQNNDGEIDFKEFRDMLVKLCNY

O=c1cc(NCCCNCc2ccc(Cl)c(Cl)c2)[nH]c2ccc(C(F)(F)F)cc12
inactive: inhibition [2] 10% | inhibition [3] -5% | outcome [5] | outcome [6] | outcome [7] | outcome [8]
active: growth inhibition [1] 68% | growth inhibition [4] 103%

O=C(Nc1cccc(-c2nn3ccccc3c2-c2ccnc(Nc3ccc(Cc4ccncc4)cc3)n2)c1)c1c(F)cccc1F
active: growth inhibition [1] 97% | growth inhibition [4] 97%
inactive: inhibition [2] 43% | inhibition [3] -1% | outcome [5] | outcome [6] | outcome [7] | outcome [8]

CC(C)NCc1ccc(-c2ccc(NC(=O)c3cccc(C#N)c3)cc2)cc1
active: growth inhibition [1] 77% | growth inhibition [4] 99%
inactive: inhibition [2] 40% | inhibition [3] -2% | outcome [5] | outcome [6] | outcome [7] | outcome [8]

Cc1c(F)cc(C(=O)NC2CC2)cc1-c1ccc2c(cnn2S(=O)(=O)c2cccs2)c1
active: growth inhibition [1] 68% | growth inhibition [4] 92%
inactive: inhibition [2] 32% | inhibition [3] -4% | outcome [5] | outcome [6] | outcome [7] | outcome [8]

CCCC(C)NC(=O)[C@H](Cc1ccccc1)NC(=O)c1ccc(O)c(-c2ccc(OC)cc2)c1 (stereo not given in full)
inactive: growth inhibition [1] 1% | inhibition [2] 12% | inhibition [3] 2% | outcome [5] | outcome [6] | outcome [7] | outcome [8]
active: growth inhibition [4] 85%

N#Cc1ccc2c(c1)CN(CCC1CCC(NC(=O)c3cc4cc(OC(F)(F)F)ccc4[nH]3)CC1)CC2 (stereo not given)
inactive: growth inhibition [1] 19% | inhibition [2] 4% | inhibition [3] 4% | outcome [5] | outcome [6] | outcome [7] | outcome [8]
active: growth inhibition [4] 101%

NCC(=O)NC12CC3CC(CC(C3)C1)C2
inactive: growth inhibition [1] -4% | inhibition [2] 15% | inhibition [3] -2% | outcome [5] | outcome [6] | outcome [7] | outcome [8]
active: growth inhibition [4] 87%

Cc1ccc(C2CCN(CCCCNC(=O)c3ccc(NC(=O)c4ccc(Cl)cc4)cc3)CC2)c(OCC(F)(F)F)c1
active: growth inhibition [1] 84% | growth inhibition [4] 99%
inactive: inhibition [2] 32% | inhibition [3] -4% | outcome [5] | outcome [6] | outcome [7] | outcome [8]

CC(=O)N1N=C(c2ccc(F)cc2)Sc2c1nc(C1CCCCC1)n2C(C)=O
active: growth inhibition [4] 92%
inactive: growth inhibition [1] 9% | inhibition [2] 4% | inhibition [3] 4% | outcome [5] | outcome [6] | outcome [7] | outcome [8]

CC(C)(C)OC(=O)NCC(=O)N(Cc1ccccc1)Cc1ccccc1
inactive: inhibition [2] -10% | inhibition [3] 2% | outcome [5] | outcome [6] | outcome [7] | outcome [8]
active: growth inhibition [1] 93% | growth inhibition [4] 97%

CCCCN1CCCC[C@H]1[C@@H](O)c1ccnc2ccc(OCC)cc12
inactive: inhibition [2] 6% | inhibition [3] -2% | outcome [5] | outcome [6] | outcome [7] | outcome [8]
active: growth inhibition [1] 88% | growth inhibition [4] 100%

CCn1ccc2c(N3CCCCS3(=O)=O)cc(C(=O)N[C@@H](Cc3ccccc3)[C@H](O)CNC(C)(C)c3cccc(C(F)(F)F)c3)cc21
inactive: inhibition [2] 6% | inhibition [3] -4% | outcome [5] | outcome [6] | outcome [7] | outcome [8]
active: growth inhibition [1] 98% | growth inhibition [4] 97%

Clc1cc(Nc2ccnc3ccc(Br)cc23)ccc1Oc1ccc2ccccc2c1Cl
active: growth inhibition [1] 93% | growth inhibition [4] 100%
inactive: inhibition [2] 5% | inhibition [3] -5% | outcome [5] | outcome [6] | outcome [7] | outcome [8]

CC(C)NCc1ccc(-c2ccc(NC(=O)c3ccc(C#N)cc3)cc2)cc1
inactive: growth inhibition [1] 0% | inhibition [2] 23% | inhibition [3] -2% | outcome [5] | outcome [6] | outcome [7] | outcome [8]
active: growth inhibition [4] 90%

CCOc1ccccc1C(=O)Nc1cccc(-c2nc3ncccn3c2C)c1
inactive: inhibition [2] 0% | inhibition [3] -6% | outcome [5] | outcome [6] | outcome [7] | outcome [8]
active: growth inhibition [1] 88% | growth inhibition [4] 92%

C[C@@H](CC1CCCCC1)OC(=O)N(C)[C@@H]1CCN(C#N)C1
active: growth inhibition [1] 96% | growth inhibition [4] 95%
inactive: inhibition [2] 5% | inhibition [3] 3% | outcome [5] | outcome [6] | outcome [7] | outcome [8]

Cc1cccc2[nH]c(-c3ccc(-c4ccc(CN5CCCC(O)C5)cc4)s3)nc12 (stereo not given)
inactive: growth inhibition [1] 29% | inhibition [2] 38% | inhibition [3] -1% | outcome [5] | outcome [6] | outcome [7] | outcome [8]
active: growth inhibition [4] 101%

N#Cc1ccc(N2CCN(Cc3cccc(-c4ccc(-c5nc6ccc(C(F)(F)F)cc6[nH]5)cc4)c3)CC2)nc1
active: growth inhibition [1] 81% | growth inhibition [4] 101%
inactive: inhibition [2] 39% | inhibition [3] -1% | outcome [5] | outcome [6] | outcome [7] | outcome [8]

COc1cccc(C(=O)[C@H]2C[C@@H]2CN(C)CC(O)c2cc(C)c(OC)cc2C)c1 (stereo not given in full)
active: growth inhibition [1] 73% | growth inhibition [4] 88%
inactive: inhibition [2] 8% | inhibition [3] 2% | outcome [5] | outcome [6] | outcome [7] | outcome [8]

C[C@@H](N=C(Nc1ccc(-c2ccccc2)cc1)Nc1ccc(C#N)cc1O)c1ccc(Br)cc1
inactive: inhibition [2] 9% | inhibition [3] 2% | outcome [5] | outcome [6] | outcome [7] | outcome [8]
active: growth inhibition [1] 95% | growth inhibition [4] 99%
